Measured values reported in the supplement of paper PMC6555819.

Experiments:
Assay in all cases: PBM binding z-score (relative to random genomic background probes); higher = stronger binding; sequences stand for … in GC…GCGATTGACAGCGTAGAATGAAGG
[1] = tested on: FXR:RXRa (NR concentration 270 nM, RXRa partner concentration 90 nM)
Outline: (§1)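 Ligand-free nuclear receptor dimers were applied to custom Agilent 4×180K protein-binding microarrays whose double-stranded probes carried direct-repeat seeds, single-nucleotide variants, half-site ablations and random human genomic background sequences in 34-nt variable regions. Incubation lasted 1 h. Binding z-scores were computed against the random background probes from regression-normalized fluorescence.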

[2] = tested on: LXRa:RXRa (NR concentration 270 nM, RXRa partner concentration 90 nM)
Outline: as §1

[3] = tested on: LXRa homodimer (NR concentration 270 nM)
Outline: as §1

[4] = tested on: LXRb:RXRa (NR concentration 270 nM, RXRa partner concentration 90 nM)
Outline: as §1

[5] = tested on: PPARa:RXRa (NR concentration 270 nM, RXRa partner concentration 90 nM)
Outline: as §1

[6] = tested on: PPARg:RXRa (NR concentration 180 nM, RXRa partner concentration 90 nM)
Outline: as §1

[7] = tested on: PPARg:RXRa 270nM:90nM, anti-RXR (NR concentration 270 nM, RXRa partner concentration 90 nM)
Outline: as §1

[8] = tested on: PPARg:RXRa 30nM:10nM, anti-RXR (NR concentration 30 nM, RXRa partner concentration 10 nM)
Outline: as §1

[9] = tested on: PPARg:RXRa 90nM:30nM, anti-RXR (NR concentration 90 nM, RXRa partner concentration 30 nM)
Outline: as §1

[10] = tested on: PPARg:RXRa DBDmut IVT, anti-RXR (DBD mutation: RXRa K156A/R161A, NR concentration 270 nM, RXRa partner concentration 90 nM)
Outline: as §1

[11] = tested on: PPARg:RXRa IVT, anti-PPARg (NR concentration 270 nM, RXRa partner concentration 90 nM)
Outline: as §1

[12] = tested on: PPARg homodimer (NR concentration 180 nM)
Outline: as §1

[13] = tested on: PXR:RXRa (NR concentration 270 nM, RXRa partner concentration 90 nM)
Outline: as §1

[14] = tested on: PXR homodimer (NR concentration 270 nM)
Outline: as §1

[15] = tested on: RARa:RXR (NR concentration 270 nM, RXRa partner concentration 90 nM)
Outline: as §1

[16] = tested on: RARa homodimer (NR concentration 270 nM)
Outline: as §1

[17] = tested on: RARb:RXRa (NR concentration 270 nM, RXRa partner concentration 90 nM)
Outline: as §1

Sequence | PBM binding z-score [1] | PBM binding z-score [2] | PBM binding z-score [3] | PBM binding z-score [4] | PBM binding z-score [5] | PBM binding z-score [6] | PBM binding z-score [7] | PBM binding z-score [8] | PBM binding z-score [9] | PBM binding z-score [10] | PBM binding z-score [11] | PBM binding z-score [12] | PBM binding z-score [13] | PBM binding z-score [14] | PBM binding z-score [15] | PBM binding z-score [16] | PBM binding z-score [17]
CCGAGCAGGTTACGAGGGGGCATTCAGTGCGAAT | 2.35 | 7.31 | 1.46 | 6.07 | 3.01 | 0.89 | 1.95 | 0.464 | 1.36 | 1.69 | 2.54 | 1.34 | 5.19 | 4.97 | 3.16 | 0.223 | 2.22
CCGAGTAGGTTACGATGGGGCATTCAGTGCGAAT | 0.181 | 6.63 | -0.148 | 3.71 | 1.42 | 0.775 | 1.01 | -0.257 | 0.557 | 4.25 | 3.03 | -0.0463 | 0.69 | 0.101 | 0.251 | -0.659 | 1.03
CCGAGTAGGTTACGAGGGGGCATTCAGTGCGAAT | 2.35 | 6.98 | 1.84 | 6.35 | 3.42 | 2.22 | 3.3 | 1.24 | 2.55 | 4.8 | 4.49 | 2.04 | 5.02 | 6.02 | 3.43 | 0.391 | 2.2
CCGAGTAGGTTACGAGGGGCCATTCAGTGCGAAT | 1.12 | 5.25 | -0.218 | 3.07 | 1.76 | 1.4 | 1.54 | 0.0553 | 0.829 | 4.13 | 3.51 | 0.766 | 2.92 | 1.09 | 1.11 | 0.136 | 1.47
TCGAGTAGGTTACGGGGTCATTCAGGGATGAAGA | 6.23 | 5.46 | 1.76 | 5.33 | 6.21 | 8.14 | 6.68 | 4.18 | 5.91 | 5.23 | 6.24 | 2.46 | – | 2.57 | – | 0.377 | 3.87
CCGAGTAGGCTACGAGGGGGCATTCAGTGCGAAT | 0.473 | 3.15 | 0.222 | 3.4 | 1.72 | 0.0175 | 1.1 | -0.389 | 0.48 | 2.33 | 1.4 | 0.546 | 2.05 | 3.02 | 1.31 | -0.663 | 0.81
TCGAGTAGGTTACGGGGGCACTCAGGGATGAAGA | 2.26 | 2.67 | 0.365 | 4.7 | 4.43 | 6.44 | 6.05 | 3.54 | 5.14 | 4.71 | 6.2 | 2.56 | 2.71 | 0.594 | 3.05 | -0.263 | 2.65
TCGAGTAGGTTACGGGGGCATTCGGGGATGAAGA | 3.14 | 3.56 | 0.662 | 5.09 | 4.28 | 6.03 | 5.81 | 3.14 | 4.8 | 5.16 | 5.85 | 3.02 | 3.55 | 2 | 3.36 | 0.243 | 2.54
TCGAGTAGGTTACGCGGGCATTCAGGGATGAAGA | 0.576 | 0.477 | -0.0246 | -0.00737 | 1.49 | 1.38 | 1.88 | 1.46 | 1.79 | 2.91 | 3.32 | 0.356 | – | -0.508 | 0.641 | -0.865 | 0.946
CTATGTAGGTTAATGGGGTCATTCAGTTTGAAAG | 5.79 | 5.31 | 3.46 | 5.41 | 6.23 | 7.9 | 7.12 | 4.64 | 6.55 | 7.34 | 7.83 | 3.7 | – | 13.3 | 6.66 | 1.57 | 3.3
TCGAGTAGGTTACGGGGCCATTCAGGGATGAAGA | 0.993 | 0.505 | -0.236 | 0.939 | 2.58 | 3.24 | 3.52 | 1.65 | 2.58 | 3.76 | 4.63 | 0.412 | 0.639 | -0.128 | 0.892 | -0.208 | 1.44
TCGAGTAGGTTACGGGGGCATTGAGGGATGAAGA | 2.37 | 2.69 | 0.404 | 4.67 | 4.31 | 6.35 | 5.59 | 3.59 | 5.05 | 5.26 | 6.02 | 2.89 | – | 1.71 | – | 0.325 | 2.69
TCGAGTAGGTTACTGGGGCATTCAGGGATGAAGA | 0.441 | 0.372 | -0.186 | 0.462 | 3.51 | 4.99 | 4.53 | 2.29 | 3.46 | 5.34 | 6.18 | 0.888 | – | -0.522 | 0.925 | -0.357 | 1.08
CCGAGTAGGTTCCGAGGGGGCATTCAGTGCGAAT | 0.618 | 1.8 | 1.32 | 4.15 | 2.04 | -0.00423 | 1.42 | 0.548 | 0.958 | 1.28 | 2.13 | 1.1 | – | 6.61 | 2.14 | 0.637 | 1.3
CCGAGTAGGTTACGAGGGCGCATTCAGTGCGAAT | 0.0416 | 1.77 | -0.35 | 0.425 | 1.72 | 2.6 | 2.55 | -0.0123 | 1.62 | 4.97 | 4.85 | -0.00528 | 0.483 | -0.379 | – | -0.752 | 1.29
TCGAGTAGGTTACGGGGGCATACAGGGATGAAGA | 2.72 | 2.52 | 0.664 | 4.86 | 4.48 | 6.1 | 5.69 | 3.56 | 5.05 | 5.24 | 5.71 | 3.33 | 2.97 | 1.54 | 3.27 | 0.305 | 2.65
TCGAGTAGGTTACGGGGGCATTAAGGGATGAAGA | 2.01 | 2.81 | 0.404 | 4.64 | 4.16 | 6.03 | 5.7 | 3.23 | 5.14 | 4.98 | 6.1 | 1.98 | 2.76 | 1.24 | 2.79 | 0.727 | 2.59
